# Measurements as given in PubChem BioAssay (NCATS).
# Records with an inconclusive call do not appear. Calls of active or inactive are those of the source. Calls come from the whole dose curve; as a rule, active = well fitted inhibition curve with a large enough effect; inconclusive = small, poorly fitted or top-dose-only effect; inactive = flat fitted curve, though single readings scatter.
# Target: Glutathione peroxidase 1 (Homo sapiens) (UniProt P07203)
# Assay: Primary qHTS Assay for Inhibitors of Recombinant Selenoprotein Glutathione Peroxidase 1 (GPX1) (AID 1845191); note: nearly all actives have a fitted effect of over 65% in size
# Details: recombinant GPX1, GR-coupled NADPH fluorescence, 15 min; series mostly up to 48.8 µM; activity, negative = inhibition: at the top concentration
# Summary of the method: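 GR-coupled assay: compounds preincubated 30 min at room temperature with GPX1, then reaction started with CHP; final 10 nM GPX1, 1 mM GSH, 0.5 mM CHP, 0.5 mM NADPH, 100 nM GR, 0.01% BSA, pH 7.5 Tris buffer. NADPH fluorescence (340/450 nm) read at 0 and 15 min.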
# % is set by controls: 0 for no effect and ±100 for the full control effect.
# Sequence of Glutathione peroxidase 1 (Homo sapiens) (P07203 whole entry, looked up): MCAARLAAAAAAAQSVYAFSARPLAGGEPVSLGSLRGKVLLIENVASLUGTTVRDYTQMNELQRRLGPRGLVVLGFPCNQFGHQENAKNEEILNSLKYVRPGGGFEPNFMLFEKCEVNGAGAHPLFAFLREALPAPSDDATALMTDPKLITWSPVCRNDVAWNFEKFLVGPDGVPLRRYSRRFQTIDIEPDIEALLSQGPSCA
Compound,Potency,"activity, negative = inhibition",outcome
Nc1nc(Nc2ccc3c(c2)CC[C@@H](N2CCCC2)CC3)nn1-c1cc2c(nn1)-c1ccccc1CCC2,inactive,,
O=C(O)[C@@H]1CCCN1,,-5.85% (inactive),
CC[C@H]1OC(=O)[C@H](C)[C@@H](O[C@H]2C[C@@](C)(OC)[C@@H](O)[C@H](C)O2)[C@H](C)[C@@H](O[C@@H]2O[C@H](C)C[C@H](N(C)C)[C@H]2O)[C@](C)(OC)C[C@@H](C)C(=O)[C@H](C)[C@@H](O)[C@]1(C)O,,-4.22% (inactive),
CN[C@@H](C)C(=O)N[C@H](C(=O)N1CCC[C@H]1c1nc(C(=O)c2ccc(F)cc2)cs1)C1CCCCC1,inactive,,
CCn1c(N)c(C(=O)NC)c(=O)c2ccc(C#C[C@@](C)(O)COC)nc21,,,inactive
N[C@@H]1CCCCN(c2c(F)cc3c(=O)c(C(=O)O)cn(C4CC4)c3c2Cl)C1,,,inactive
CC(C)[C@H](N)C(=O)O,,-2.32% (inactive),
CN(CCCCCCCCCCN(C)C(=O)Oc1cccc([N+](C)(C)C)c1)C(=O)Oc1cccc([N+](C)(C)C)c1,,-19.8% (inactive),
NCCNc1ccc(NCCN)c2c1C(=O)c1ccncc1C2=O,,-10.7% (inactive),
Cc1cc2c(F)c(Oc3ncnn4cc(OC[C@@H](C)OC(=O)[C@H](C)N)c(C)c34)ccc2[nH]1,,,inactive
CN[C@@H]1[C@@H](O)[C@@H](O[C@@H]2[C@@H](O)[C@H](O[C@H]3O[C@H]([C@@H](C)NC)CC[C@H]3N)[C@@H](N)C[C@H]2N)OC[C@]1(C)O,,-7.89% (inactive),
